# From the supplement of paper PMC8728848
# Shown is part of a subset that was picked to be rich in the strongest signals.
# B1: rMpL (Macrolepiota procera) (protein)
# chain: MSTQVSSGRTYKITNVIAGTVIDLSGEDNKSIIGYPYHSGKNQQWTFNWTGKAWTLRSASSGSYLGIEGTPAGGTRLVAVNDPFEWHIWRDEANENAFRIFVPFTNYNLDLSGYGDTTPGTPVQLWWTWEGLHQTWTIDRP
# Tests used:
# Test in all cases: glycan array binding signal (z-score within array); higher = stronger binding
# Conditions in all cases: glycan notation: IUPAC condensed, linker removed
# [1] = molecular target: Fuc(a1-2)Gal(b1-3)GalNAc(b1-3)Gal
# Summary of the method: (§1)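 Glycan array binding is given as a within-array Z-score, which can be read as non-binding when negative. The arrays, 3228 of them, came from the Consortium for Functional Glycomics database and were retained only where the protein sequence was available. Z-scores were averaged across arrays of the same protein sequence at different concentrations or buffers and across linkers.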
# [2] = molecular target: Fuc(a1-2)Gal(b1-3)GlcNAc(b1-3)[Fuc(a1-2)Gal(b1-3)GlcNAc(b1-6)]GalNAc
# Summary of the method: as §1
# [3] = molecular target: Fuc(a1-2)Gal(b1-4)GlcNAc(b1-3)Gal(b1-4)GlcNAc(b1-3)Gal(b1-4)GlcNAc
# Summary of the method: as §1
# [4] = molecular target: Fuc(a1-2)Gal(b1-4)GlcNAc(b1-3)GalNAc
# Summary of the method: as §1
# [5] = molecular target: Fuc(a1-2)[Gal(a1-3)]Gal(b1-3)GlcNAc(b1-2)Man(a1-3)[Fuc(a1-2)[Gal(a1-3)]Gal(b1-3)GlcNAc(b1-2)Man(a1-6)]Man(b1-4)GlcNAc(b1-4)GlcNAc
# Summary of the method: as §1
# [6] = molecular target: Fuc(a1-2)[Gal(a1-3)]Gal(b1-4)GlcNAc(b1-2)Man(a1-3)[Fuc(a1-2)[Gal(a1-3)]Gal(b1-4)GlcNAc(b1-2)Man(a1-6)]Man(b1-4)GlcNAc(b1-4)GlcNAc
# Summary of the method: as §1
# [7] = molecular target: Fuc(a1-2)[Gal(a1-3)]Gal(b1-4)[Fuc(a1-3)]GlcNAc
# Summary of the method: as §1
# [8] = molecular target: Fuc(a1-2)[GalNAc(a1-3)]Gal(b1-3)GlcNAc(b1-6)GalNAc
# Summary of the method: as §1
# [9] = molecular target: Fuc(a1-3)[Gal(b1-4)]GlcNAc(b1-6)GalNAc
# Summary of the method: as §1
# [10] = molecular target: Fuc(a1-3)[Gal3S(b1-4)]GlcNAc
# Summary of the method: as §1
# Fuc(a1-4)GlcNAc = molecular target: Fuc(a1-4)GlcNAc
# Summary of the method: as §1
# Gal(a1-3)Gal(b1-4)Glc = molecular target: Gal(a1-3)Gal(b1-4)Glc
# Summary of the method: as §1
# [11] = molecular target: Gal(a1-3)Gal(b1-4)GlcNAc(b1-6)GalNAc
# Summary of the method: as §1
# Gal(b1-3)Gal(b1-4)GlcNAc = molecular target: Gal(b1-3)Gal(b1-4)GlcNAc
# Summary of the method: as §1
# Gal(b1-3)GalNAc = molecular target: Gal(b1-3)GalNAc
# Summary of the method: as §1
# Gal(b1-3)GalNAc(b1-3)Gal = molecular target: Gal(b1-3)GalNAc(b1-3)Gal
# Summary of the method: as §1
# [12] = molecular target: Gal(b1-3)GlcNAc(b1-2)[Gal(b1-3)GlcNAc(b1-6)]Man(a1-6)[Gal(b1-3)GlcNAc(b1-2)Man(a1-3)]Man(b1-4)GlcNAc(b1-4)GlcNAc
# Summary of the method: as §1
# [13] = molecular target: Gal(b1-3)GlcNAc(b1-3)Gal(b1-4)Glc
# Summary of the method: as §1
# [14] = molecular target: Gal(b1-3)GlcNAc(b1-3)Gal(b1-4)GlcNAc(b1-2)[Gal(b1-3)GlcNAc(b1-3)Gal(b1-4)GlcNAc(b1-6)]Man(a1-6)[Gal(b1-3)GlcNAc(b1-3)Gal(b1-4)GlcNAc(b1-2)Man(a1-3)]Man(b1-4)GlcNAc(b1-4)[Fuc(a1-6)]GlcNAc
# Summary of the method: as §1
# [15] = molecular target: Gal(b1-3)GlcNAc(b1-3)Gal(b1-4)GlcNAc(b1-3)Gal(b1-4)GlcNAc(b1-2)[Gal(b1-3)GlcNAc(b1-3)Gal(b1-4)GlcNAc(b1-3)Gal(b1-4)GlcNAc(b1-6)]Man(a1-6)[Gal(b1-3)GlcNAc(b1-3)Gal(b1-4)GlcNAc(b1-3)Gal(b1-4)GlcNAc(b1-2)Man(a1-3)]Man(b1-4)GlcNAc(b1-4)[Fuc(a1-6)]GlcNAc
# Summary of the method: as §1
# [16] = molecular target: Gal(b1-3)GlcNAc(b1-3)Gal(b1-4)GlcNAc(b1-6)[Gal(b1-3)GlcNAc(b1-3)]Gal(b1-4)Glc
# Summary of the method: as §1
# [17] = molecular target: Gal(b1-3)GlcNAc(b1-3)GalNAc
# Summary of the method: as §1
# [18] = molecular target: Gal(b1-4)GlcNAc(a1-6)Gal(b1-4)GlcNAc
# Summary of the method: as §1
# [19] = molecular target: Gal(b1-4)GlcNAc(b1-2)[Gal(b1-4)GlcNAc(b1-4)]Man(a1-3)[Gal(b1-4)GlcNAc(b1-2)[Gal(b1-4)GlcNAc(b1-6)]Man(a1-6)][GlcNAc(b1-4)]Man(b1-4)GlcNAc(b1-4)GlcNAc
# Summary of the method: as §1
# [20] = molecular target: Gal(b1-4)GlcNAc(b1-2)[Gal(b1-4)GlcNAc(b1-4)]Man(a1-3)[GlcNAc(b1-4)][Gal(b1-4)GlcNAc(b1-2)Man(a1-6)]Man(b1-4)GlcNAc(b1-4)GlcNAc
# Summary of the method: as §1
# [21] = molecular target: Gal(b1-4)GlcNAc(b1-3)Gal(b1-4)GlcNAc(b1-2)[Gal(b1-4)GlcNAc(b1-3)Gal(b1-4)GlcNAc(b1-6)]Man(a1-6)[Gal(b1-4)GlcNAc(b1-3)Gal(b1-4)GlcNAc(b1-2)Man(a1-3)]Man(b1-4)GlcNAc(b1-4)GlcNAc
# Summary of the method: as §1
# [22] = molecular target: Gal(b1-4)GlcNAc(b1-3)Gal(b1-4)GlcNAc(b1-2)[Gal(b1-4)GlcNAc(b1-3)Gal(b1-4)GlcNAc(b1-6)]Man(a1-6)[Gal(b1-4)GlcNAc(b1-3)Gal(b1-4)GlcNAc(b1-2)Man(a1-3)]Man(b1-4)GlcNAc(b1-4)[Fuc(a1-6)]GlcNAc
# Summary of the method: as §1
# [23] = molecular target: Gal(b1-4)GlcNAc(b1-3)Gal(b1-4)GlcNAc(b1-3)Gal(b1-4)GlcNAc(b1-2)[Gal(b1-4)GlcNAc(b1-3)Gal(b1-4)GlcNAc(b1-3)Gal(b1-4)GlcNAc(b1-6)]Man(a1-6)[Gal(b1-4)GlcNAc(b1-3)Gal(b1-4)GlcNAc(b1-3)Gal(b1-4)GlcNAc(b1-2)Man(a1-3)]Man(b1-4)GlcNAc(b1-4)[Fuc(a1-6)]GlcNAc
# Summary of the method: as §1
# [24] = molecular target: Gal(b1-4)GlcNAc(b1-3)Gal(b1-4)GlcNAc(b1-3)Gal(b1-4)GlcNAc(b1-3)Gal(b1-4)GlcNAc(b1-2)Man(a1-3)[Gal(b1-4)GlcNAc(b1-3)Gal(b1-4)GlcNAc(b1-3)Gal(b1-4)GlcNAc(b1-3)Gal(b1-4)GlcNAc(b1-2)Man(a1-6)]Man(b1-4)GlcNAc(b1-4)GlcNAc
# Summary of the method: as §1
binder,measurement,setting,value
B1,glycan array binding signal (z-score),[1],-0.272
same,glycan array binding signal (z-score),[2],-0.078
same,glycan array binding signal (z-score),[3],-0.248
same,glycan array binding signal (z-score),[4],-0.301
same,glycan array binding signal (z-score),[5],-0.259
same,glycan array binding signal (z-score),[6],-0.257
same,glycan array binding signal (z-score),[7],-0.216
same,glycan array binding signal (z-score),[8],-0.353
same,glycan array binding signal (z-score),[9],-0.065
same,glycan array binding signal (z-score),[10],-0.253
same,glycan array binding signal (z-score),Fuc(a1-4)GlcNAc,-0.316
same,glycan array binding signal (z-score),Gal(a1-3)Gal(b1-4)Glc,-0.194
same,glycan array binding signal (z-score),[11],-0.27
same,glycan array binding signal (z-score),Gal(b1-3)Gal(b1-4)GlcNAc,-0.257
same,glycan array binding signal (z-score),Gal(b1-3)GalNAc,-0.273
same,glycan array binding signal (z-score),Gal(b1-3)GalNAc(b1-3)Gal,-0.243
same,glycan array binding signal (z-score),[12],3.42
same,glycan array binding signal (z-score),[13],0.808
same,glycan array binding signal (z-score),[14],2.4
same,glycan array binding signal (z-score),[15],3.58
same,glycan array binding signal (z-score),[16],4.17
same,glycan array binding signal (z-score),[17],0.153
same,glycan array binding signal (z-score),[18],9.59
same,glycan array binding signal (z-score),[19],4.13
same,glycan array binding signal (z-score),[20],1.46
same,glycan array binding signal (z-score),[21],1.23
same,glycan array binding signal (z-score),[22],3.75
same,glycan array binding signal (z-score),[23],4.71
same,glycan array binding signal (z-score),[24],3.24
